Screens: PubChem BioAssay, NMMLSC
CIT2-GFP yeast: alters CIT2-GFP fluorescence in TOR pathway yeast screen. GFP response vs DMSO, % at 10 µM. 320,000 compounds, 0.065% hits. S. cerevisiae CIT2-GFP strain, flow cytometry, 3 h; 100 means same as DMSO wells;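 active = GFP response relative to DMSO above a set limit, near the screen mean plus 3 SD, cut at about 150% in these data; inconclusive = Fewer than 70 cells measured for a yeast strain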;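 also: ratio of well median GFP fluorescence to mean of DMSO wells on the plate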
AGP1-GFP MLPCN: yeast TOR pathway AGP1-GFP modulation. S. cerevisiae AGP1-GFP multiplex flow cytometry, 3 h; GFP as percent of DMSO wells. GFP response vs DMSO, % at 10 µM. 320,000 compounds, 0.02% hits;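 active = GFP response relative to DMSO above a set limit, near screen average plus 3 SD, cut at about 150% in these data; inconclusive = fewer than 70 cells counted for the yeast strain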;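 also: median GFP channel fluorescence of the gated AGP1 strain per well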
MEP2 TOR yeast: yeast TOR pathway MEP2-GFP modulation; S. cerevisiae MEP2-GFP strain, flow cytometry GFP, 3 h; 100% = DMSO control level; GFP response vs DMSO, % at 10 µM; 330,000 compounds, 0.51% hits;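 active = GFP response versus DMSO above a set limit, roughly screen mean plus 3 SD, cut at about 180% in these data; inconclusive = fewer than 70 cells counted for a yeast strain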;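 also: median GFP fluorescence of the barcode-gated MEP2-GFP cells per well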
RPL19A-GFP yeast: modulators of TOR pathway RPL19A-GFP in S. cerevisiae; S. cerevisiae RPL19A-GFP strain, flow cytometry, 3 h; stronger effect = lower value; percent response vs DMSO, % at 10 µM; 330,000 compounds, 0.3% hits;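 active = percent response vs DMSO below 50%; inconclusive = fewer than 70 events counted for the yeast strain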;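 also: median channel GFP fluorescence of the barcoded RPL19A-GFP strain; lower means less RPL19A-GFP as with rapamycin TOR inhibition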
LAP4-GFP MLPCN: alters LAP4-GFP fluorescence in TOR pathway yeast screen. GFP response vs DMSO, % at 10 µM. 320,000 compounds, 0.34% hits. AID 2023. S. cerevisiae LAP4-GFP multiplex, flow cytometry GFP, 3 h; median GFP as percent of DMSO wells;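 active = GFP response vs DMSO above a set limit, about the screen mean plus 3 SD, cut at about 150% in these data; inconclusive = under 70 cell events counted for the yeast strain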
Efflux pump mplx: blocks antifungal efflux pumps in multiplex yeast assay. S. cerevisiae Candida pump triplex, Nile Red efflux. inhibition, % at 10 µM. 330,000 compounds, 0.44% hits. AID 485275;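 active = plate passing quality check with inhibition over a set limit, or well fluorescence over plate mean plus 4 SD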;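 also: Nile Red retained in pooled yeast measured as flow cytometry median fluorescence; higher means more Nile Red kept so more efflux inhibition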
Cmpd fluor yeast: counter-screen for efflux pump inhibitors: compound fluorescence. shares compounds with Efflux pump mplx. S. cerevisiae AD/pABC3, flow cytometry. fluorescence ratio to DMSO, % at 10 µM. 1,700 compounds, 4% hits;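 active = fluorescence ratio to DMSO above its plate's cutoff, the plate mean ratio plus 5 SD, cut at about 210% in these data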;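 also: unstained yeast with no Nile Red so the signal is compound autofluorescence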
Mdr1 pump inh: inhibitors of Candida albicans Mdr1 efflux pump; S. cerevisiae AD/CaMDR1, Nile Red efflux, flow cytometry; AID 588518; shares compounds with Efflux pump mplx; 1,700 compounds, 1% hits; inhibition, % at 10 µM; in the data active = inhibition above about 26%;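 also: higher means more Nile Red retained so more efflux inhibition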
Cdr2 pump inh: blocks the Candida albicans Cdr2 efflux pump in yeast. AID 588520. Nile Red retention ratio vs DMSO, % at 10 µM. S. cerevisiae AD/CaCDR2, Nile Red retention, flow cytometry. 1,700 compounds, 4% hits. shares compounds with Efflux pump mplx; in the data active = Nile Red retention ratio vs DMSO above about 190%;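 also: higher ratio means more blocking of Cdr2 efflux of the dye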
Cdr1 pump inh: Candida Cdr1 efflux pump inhibition | S. cerevisiae AD/CaCDR1, Nile Red efflux, flow cytometry | inhibition, % at 10 µM | shares compounds with Efflux pump mplx | AID 588522 | 1,700 compounds, 1% hits;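 active = inhibition above the screen-wide mean plus twice its standard deviation, cut at about 32% in these data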
Numbers stand for hits; - = inactive; ? = inconclusive; . = no result given; [ ] = remark or other dose. Hits are enriched below; roughly 1.3% of the tested compounds scored in any of these assays.

SMILES	CIT2-GFP yeast	AGP1-GFP MLPCN	MEP2 TOR yeast	RPL19A-GFP yeast	LAP4-GFP MLPCN	Efflux pump mplx	Cmpd fluor yeast	Mdr1 pump inh	Cdr2 pump inh	Cdr1 pump inh
O=C(Nc1ccc(C2=NCCN2)cc1)c1ccc(C(=O)Nc2ccc(C3=NCCN3)cc2)c([N+](=O)[O-])c1	-	-	-	-	-	1.1	-	-	-	-
Nc1nc2c(F)cccc2s1	-	-	-	-	-	2.2	-	-	-	-
Cc1ccc(S(=O)(=O)Nc2ccc(N3CCOCC3)nc2)cc1	.	-	-	-	-	-	.	.	.	.
Cc1ccc(Oc2nc3c(C)cccn3c(=O)c2/C=C(\C#N)C(N)=O)cc1	-	-	-	-	-	-	.	.	.	.
CCOc1ccc(CCNC(=O)Cc2ccc(NC3=NC4CS(=O)(=O)CC4S3)cc2)cc1 (stereo not given)	-	-	-	-	-	0.4	-	-	-	-
O=C(OCC(=O)c1ccccc1Cl)c1cnccn1	-	-	-	-	-	14	-	-	-	-
O=C(Nc1ccccc1N1CCOCC1)c1cccnc1Cl	-	-	-	-	-	-	.	.	.	.
O=C(c1ccccc1)c1ccccc1NC(=O)C1CCCN1Cc1ccccc1 (stereo not given)	-	-	-	-	-	-	.	.	.	.
COc1ccccc1OCC(=O)NC1CCCc2ccccc21 (stereo not given)	-	-	-	-	-	-	.	.	.	.
O=C(COC(=O)c1ccc(Cl)cc1O)NCCN1C(=O)CSC1=O	-	-	-	-	-	-	-	-	-	-
Cc1noc(C)c1COc1ccccc1C(=O)N1CCN(c2cccc(C(F)(F)F)c2)CC1	-	-	-	-	-	1.1	-	-	-	-
O=C(Nn1c(Cc2ccccc2)nc2ccccc2c1=O)c1c(O)c2cccc3c2n(c1=O)CCC3	-	-	-	-	-	-	.	.	.	.
BrC(=C\c1ccccc1)/C=N/Nc1nc2ccccc2[nH]1	-	-	-	-	-	2.5	-	-	-	-
O=C(COC(=O)CCN1C(=O)/C(=C\C=C\c2ccccc2)SC1=S)Nc1cc(F)ccc1F	-	-	-	-	-	0.8	-	-	-	-
Cc1ccccc1S(=O)(=O)Nc1nc2ccccc2nc1N1CCc2ccccc2C1	-	-	-	-	-	7.5	-	-	-	-
Cc1ccc2nc3c(cc(C(=O)NCC4CCCO4)c(=N)n3CC3CCCO3)c(=O)n2c1 (stereo not given)	?	?	-	-	?	-	.	.	.	.
COc1cc2c(=O)n(Cc3ccco3)c(=O)n(CC(=O)c3cccc(Br)c3)c2cc1OC	-	-	-	-	-	1.0	-	-	-	-
O=C(CSc1nnc(CNC(=O)c2c(F)cccc2Cl)o1)NCCc1ccccc1	-	-	-	-	-	-	.	.	.	.
Cc1ccc(CNC(=O)C(=O)NCC2OCCN2S(=O)(=O)c2ccc(Br)cc2)cc1 (stereo not given)	-	-	-	-	-	-	-	-	-	-
COc1cccc(NC(=O)c2ccc3c(c2)CCCC3)c1	-	-	-	-	174	52	-	-	-	-
CCNC(=O)/C(C#N)=C/c1c(N2CCCCCC2)nc2ccccn2c1=O	-	-	-	-	-	-	.	.	.	.
O=C(NC(n1ccc(=O)[nH]c1=O)C(Cl)(Cl)Cl)C12CC3CC(CC(C3)C1)C2 (stereo not given)	-	-	-	-	-	-	.	.	.	.
COC(=O)[C@]12C(=O)NC[C@H](CN1c1ccc(C(F)(F)F)cc1)N2C	-	-	-	-	-	-	.	.	.	.
COc1cc(OC)cc(C(=O)N/N=C/c2ccc(OC)c(COc3ccc4ccccc4c3)c2)c1	-	-	-	-	-	0.6	-	-	-	-
COC(=O)c1nn(-c2ccccc2)nc1-c1nn(-c2ccccc2)nc1C(=O)OC	-	-	-	-	-	0.4	-	-	-	-
SMILES	CIT2-GFP yeast	AGP1-GFP MLPCN	MEP2 TOR yeast	RPL19A-GFP yeast	LAP4-GFP MLPCN	Efflux pump mplx	Cmpd fluor yeast	Mdr1 pump inh	Cdr2 pump inh	Cdr1 pump inh
Cc1cc(C)cc(-c2nnc(SCC(=O)c3ccc4c(c3)OCCO4)o2)c1	-	-	-	-	-	-	.	.	.	.
Cc1ccsc1-c1nc(C(N)=O)c2[nH]c(=O)n(-c3ccc(Cl)cc3)c2n1	-	-	-	-	-	-	-	-	-	-
CCOC(=O)c1c(NC(=O)c2c(Br)cnn2CC)sc(C)c1C	-	-	-	-	-	-	.	.	.	.
Cn1c(=O)c(=O)n(C)c2cc(S(=O)(=O)N3CCc4ccccc43)ccc21	-	-	-	-	-	0.8	-	-	-	-
O=C(CCCSc1ccccc1)Nc1cccc(CO)c1	-	-	-	-	-	-	.	.	.	.
O=[N+]([O-])c1cc(/C=N\Nc2ccccn2)ccc1Cl	-	-	-	-	-	0.9	-	-	197	-
CC1(C)C2CCC1(CS(=O)(=O)N1CCOCC1)C(=O)C2 (stereo not given)	-	-	-	-	-	1.4	-	-	-	-
O=C(Cc1ccc(Cl)cc1)NC(=S)Nc1ccccc1N1CCOCC1	-	-	-	-	-	1.4	-	-	-	-
Cc1noc(C)c1COc1ccccc1C(=O)N1CCN(c2cccc(Cl)c2)CC1	-	-	-	-	-	-	.	.	.	.
COc1ccc(CCNC(=O)c2ccc(-c3cccc([N+](=O)[O-])c3)o2)cc1OC	-	-	-	-	-	-	.	.	.	.
COc1cccc(NC(=O)c2cc3c(=O)n4ccccc4nc3n(CC(C)C)c2=N)c1	-	-	-	-	-	1.6	-	-	-	-
COc1ccc(-c2cc(=O)c3ccccc3o2)cc1	-	-	-	-	-	-	.	.	.	.
CCCOP(=O)(c1ccc(N(C)C)cc1)C(Nc1ccccc1)c1ccc(N(C)C)cc1 (stereo not given)	-	-	-	-	-	2.6	-	-	-	-
O=C(Nc1ccc(S(=O)(=O)Nc2ccccn2)cc1)c1cccc(Br)c1	-	-	-	-	-	6.2	-	-	-	-
COC(=O)C(Cc1ccccc1)NC(=O)CCNC(=O)c1ccco1 (stereo not given)	-	-	-	-	-	0.8	-	-	-	-
